Screen size: about 200,000 compounds; about 520 (0.26%) were called active. The entries come from a sample that favours actives as a whole. A number with no mark means an inactive call.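 The calls were made as follows: active = tissue-nonspecific alkaline phosphatase inhibition above about 50% at 20 µM in the single-dose screen (limit read from the data); inactive = the rest.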

The values below come from PubChem BioAssay AID1012 (Sanford-Burnham Center for Chemical Genomics, 2008).

Sequence of Alkaline phosphatase, tissue-nonspecific isozyme (Homo sapiens) (P05186 whole entry, looked up): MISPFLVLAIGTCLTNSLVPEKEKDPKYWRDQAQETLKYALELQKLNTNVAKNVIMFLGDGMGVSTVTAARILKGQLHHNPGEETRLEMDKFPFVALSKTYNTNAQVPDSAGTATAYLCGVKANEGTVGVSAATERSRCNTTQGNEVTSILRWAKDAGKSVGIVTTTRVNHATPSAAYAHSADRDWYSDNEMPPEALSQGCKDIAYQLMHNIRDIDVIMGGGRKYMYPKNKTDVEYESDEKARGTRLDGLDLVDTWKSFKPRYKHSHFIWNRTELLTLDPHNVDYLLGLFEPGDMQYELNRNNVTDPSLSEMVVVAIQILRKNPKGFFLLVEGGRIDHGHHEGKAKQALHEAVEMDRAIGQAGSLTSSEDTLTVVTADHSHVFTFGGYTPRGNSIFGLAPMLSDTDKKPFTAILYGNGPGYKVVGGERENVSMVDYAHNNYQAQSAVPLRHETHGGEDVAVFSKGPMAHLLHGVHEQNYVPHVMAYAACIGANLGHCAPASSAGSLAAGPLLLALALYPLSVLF

This assay addresses Alkaline phosphatase, tissue-nonspecific isozyme (Homo sapiens) (UniProt P05186). Nature of the assay: human TNAP enzyme inhibitors, primary screen, biochemical, luminescent, no phosphate acceptor, uHTS (AID 1012).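 Also: 0% = DMSO negative control and 100% = EDTA positive control.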 The note with it: purified TNAP, CDP-star luminescence, 30 min; at 20 µM; hits give high values.
For `COc1ccc(/C=N/NC(=O)c2ccncc2)cc1CN1CCCc2ccccc21`, the inhibition – broadly, the relative decrease from the control value, in per cent – is -28.5%.
With `C#CCOCCOCCOCCNc1nc(N2CCN(C(=O)[C@H](CCC(=O)O)n3cc(C(N)CO)nn3)CC2)nc(N2CCN(C(=O)[C@H](Cc3ccc(O)cc3)n3cc(C(N)[C@H](C)CC)nn3)CC2)n1` (some centres not stated) the figure was -7.8%; with `NNC(=O)c1ccc(Cl)cc1Cl`, -3.9%; with `O=C(Nc1ccc(N2CCOCC2)cc1)c1ccc(-c2ccccc2[N+](=O)[O-])o1`, 8.7%.
With `Cc1ccccc1OCCOc1ccc([N+](=O)[O-])cc1/C=N/n1cnnc1` the figure was -2.8%; with `COc1ccc(/C=C2\SC(=N)N(c3ccc(F)cc3)C2=O)cc1`, -8%.
With `CC1CN(/C=C/C(=O)C(F)(F)F)CC(C)O1` (configuration not stated) the figure was -8.2%; with `O=C(NCc1ccccc1)C1CCCN(S(=O)(=O)c2cccs2)C1` (configuration not stated), -5.5%; with `COc1ccc(Cn2c(-c3ccc(Cl)cc3)c[n+]3ccccc23)cc1`, -2.5%.
Consider `CC(=O)c1ccc(NC(=O)CSC(=S)N2CCCC2)cc1`, for which the inhibition was -5.7%.
For the molecule `COc1ccc(NC(=O)COC(=O)c2ccncc2)c(OC)c1`, the inhibition is -9.8%.
The same measure for `Cc1ccccc1NC(=O)c1nn(-c2ccc(F)c(F)c2)ccc1=O`: -8.3%; for `Cc1ccnc(NC(=O)c2ccc(Cl)c([N+](=O)[O-])c2)c1`: -11.1%; for `CCN(CCn1cccn1)Cc1nc(-c2ccc(C(=O)OC)cc2)no1`: 2.4%.
With `COc1ccc(-c2noc(CN(C)S(=O)(=O)c3ccc(C)cc3)n2)cc1` the figure was -8.5%.
With `N/C(=N\OC(=O)c1ccc2c(c1)OCO2)c1ccc(Br)cc1` the figure was -7%; with `COc1ccc(C(=O)Nc2cccc(S(C)(=O)=O)c2)cc1`, -11%.
In the case of `C/C(CC(=O)N1CCN(C=O)CC1)=N\NC(=O)c1ccc(Br)cc1`, the inhibition was 0.3%.
The same measure for `Cc1ccccc1CC1(CO)CCCN(C(=O)c2cc(-c3ccccc3)no2)C1` (configuration not stated): -4.5%; for `CS(=O)(=O)n1nc(-c2ccccc2)nc1NCc1ccco1`: -1.5%; for `Cc1cc(C(=O)COc2ccccc2[N+](=O)[O-])c(C)n1-c1cccc(S(=O)(=O)N2CCOCC2)c1`: -9.7%.
The same measure for `CC12CCC(C(=O)N(NC(=O)c3ccccc3O)C1=O)C2(C)C` (configuration not stated): 3.9%.
With `Cc1noc(/C=C/N(C)C)c1S(=O)(=O)N1CCCC(C(=O)NCc2ccco2)C1` (configuration not stated) the figure was -12%; with `O=C(NC(=S)Nc1ccc(S(=O)(=O)Nc2ncccn2)cc1)c1cccc(Br)c1`, 5.9%.
Take `O=C(Nc1nnc(Cc2ccccc2)s1)c1cnccn1`: the inhibition is -2.7%.
The same measure for `Cn1cccc1/C=C1\SC(=O)N(CC(=O)Nc2ccc(F)cc2)C1=O`: -0.3%.
With `CC(C)NC(=O)NCCCCCCS(C)=O` (configuration not stated) the figure was -6.1%; with `CC(NC(=O)C(=O)N/N=C/c1ccc(Cl)cc1)c1ccccc1` (configuration not stated), 3.3%; with `CC(C)Oc1ccc(CC(=O)NNC(=S)Nc2ccc(Br)cc2)cc1`, -117%.
The same measure for `CC(C)(C)C1CCC(OC(=O)CCC(=O)Nc2ccccc2)CC1` (configuration not stated): -5.1%; for `CC(C)C1N=C2c3ccccc3N=C(SCC(=O)c3ccc(O)c(O)c3)N2C1=O` (configuration not stated): 93.7% (active).
Consider `Cc1c(CCOC(=O)CC23CC4CC(CC(C)(C4)C2)C3)sc[n+]1Cc1ccc([N+](=O)[O-])cc1`, for which the inhibition is -6.1%.
